# Source: the supplement of paper PMC7411054
# Where a name gives a salt, the structure may show the parent alone.
# Columns and labels:
# Experiment in all cases: lowest phenotypically active concentration; higher = less potent
# Conditions in all cases: treatment time: 24 h
# [1] = test system: HepG2-CANX-COX4
# Procedure, shortened: (§1)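 Phenotypic activity depended on meeting both a deviation and a reproducibility criterion. The fifteen gene-edited A549, HepG2 and WPMY1 reporter lines were treated at 0.3, 1, 3 or 9 µM for 24 h, four wells each, then imaged live with features normalised to solvent control wells. Deviation required ≥3 of 4 wells past the 95th percentile of control Euclidean distances, and reproducibility a median replicate Pearson correlation above the 95th percentile of non-replicates.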
# [2] = test system: HepG2-GM130-SQSTM1
# Procedure, shortened: as §1
# [3] = test system: HepG2-TP53BP1-CLTA
# Procedure, shortened: as §1
# [4] = test system: HepG2-TUBA1B-RELA
# Procedure, shortened: as §1
# [5] = test system: WPMY1-ACTB-RAB5A
# Procedure, shortened: as §1
# [6] = test system: WPMY1-CANX-COX4
# Procedure, shortened: as §1
# [7] = test system: WPMY1-TP53BP1-CLTA
# Procedure, shortened: as §1
# [8] = test system: WPMY1-TUBA1B-RELA
# Procedure, shortened: as §1
# [9] = test system: A549-TP53BP1-CLTA
# Procedure, shortened: as §1
structure (smiles),measurement,setting,value
CN(C)CC(O)Cn1c2ccc(Br)cc2c2cc(Br)ccc21 (configuration not stated) [Wiskostatin],lowest phenotypically active concentration,[1],9 µM
same,lowest phenotypically active concentration,[2],3 µM
same,lowest phenotypically active concentration,[3],3 µM
same,lowest phenotypically active concentration,[4],3 µM
same,lowest phenotypically active concentration,[5],3 µM
same,lowest phenotypically active concentration,[6],3 µM
same,lowest phenotypically active concentration,[7],9 µM
same,lowest phenotypically active concentration,[8],3 µM
CC(C)c1c(C(=O)Nc2ccccc2)c(-c2ccccc2)c(-c2ccc(F)cc2)n1CC[C@@H](O)C[C@@H](O)CC(=O)O [atorvastatin],lowest phenotypically active concentration,[1],9 µM
same,lowest phenotypically active concentration,[2],3 µM
same,lowest phenotypically active concentration,[3],9 µM
same,lowest phenotypically active concentration,[4],3 µM
same,lowest phenotypically active concentration,[5],1 µM
same,lowest phenotypically active concentration,[6],3 µM
same,lowest phenotypically active concentration,[7],9 µM
same,lowest phenotypically active concentration,[8],3 µM
CC(C)c1nc(CN(C)C(=O)N[C@H](C(=O)N[C@@H](Cc2ccccc2)C[C@H](O)[C@H](Cc2ccccc2)NC(=O)OCc2cncs2)C(C)C)cs1 [ritonavir],lowest phenotypically active concentration,[2],9 µM
COc1ccccc1C(=O)Nc1cc2c(cc1N1CCCC1)n(C)c(=O)n2C,lowest phenotypically active concentration,[5],9 µM
O=c1cc(-c2ccccc2)oc2cc(O)cc(O)c12 [Chrysin],lowest phenotypically active concentration,[6],9 µM
same,lowest phenotypically active concentration,[7],9 µM
N#Cc1ccc2ncnc(NCCc3ccccc3)c2c1 [Senexin A],lowest phenotypically active concentration,[1],9 µM
same,lowest phenotypically active concentration,[5],1 µM
same,lowest phenotypically active concentration,[6],3 µM
same,lowest phenotypically active concentration,[8],3 µM
CCc1nc(-c2cccc(C)c2)c(-c2ccnc(NC(=O)c3ccccc3)c2)s1,lowest phenotypically active concentration,[1],1 µM
same,lowest phenotypically active concentration,[2],1 µM
same,lowest phenotypically active concentration,[3],3 µM
same,lowest phenotypically active concentration,[4],1 µM
same,lowest phenotypically active concentration,[5],9 µM
same,lowest phenotypically active concentration,[8],9 µM
Fc1ccccc1Nc1nc2nonc2nc1Nc1ccccc1F,lowest phenotypically active concentration,[3],9 µM
same,lowest phenotypically active concentration,[4],9 µM
same,lowest phenotypically active concentration,[5],9 µM
same,lowest phenotypically active concentration,[6],9 µM
COc1cc2c(cc1OC)-c1c/c(=N/c3c(C)cc(C)cc3C)n(C)c(=O)n1CC2 [Trequinsin hydrochloride],lowest phenotypically active concentration,[1],9 µM
same,lowest phenotypically active concentration,[5],9 µM
same,lowest phenotypically active concentration,[6],9 µM
same,lowest phenotypically active concentration,[7],9 µM
same,lowest phenotypically active concentration,[8],9 µM
CCC(C)(C)C(=O)O[C@H]1C[C@@H](C)C=C2C=C[C@H](C)[C@H](CC[C@@H]3C[C@@H](O)CC(=O)O3)[C@H]21 [Simvastatin],lowest phenotypically active concentration,[9],9 µM
same,lowest phenotypically active concentration,[1],1 µM
same,lowest phenotypically active concentration,[2],1 µM
same,lowest phenotypically active concentration,[3],3 µM
same,lowest phenotypically active concentration,[4],1 µM
same,lowest phenotypically active concentration,[5],≤ 0.3 µM
same,lowest phenotypically active concentration,[6],1 µM
same,lowest phenotypically active concentration,[7],3 µM
same,lowest phenotypically active concentration,[8],3 µM
COc1cc(OC)c2c(=O)[nH]c(-c3cc(C)c(OCCO)c(C)c3)nc2c1 [apabetalone],lowest phenotypically active concentration,[1],9 µM
same,lowest phenotypically active concentration,[2],9 µM
same,lowest phenotypically active concentration,[7],9 µM
same,lowest phenotypically active concentration,[8],9 µM
COc1cc2nccc(Oc3ccc(NC(=O)C4(C(=O)Nc5ccc(F)cc5)CC4)cc3)c2cc1OC,lowest phenotypically active concentration,[5],3 µM
CC(C)(C)c1ccc(C(O)CCCN2CCC(C(O)(c3ccccc3)c3ccccc3)CC2)cc1 (configuration not stated) [terfenadine],lowest phenotypically active concentration,[4],1 µM
same,lowest phenotypically active concentration,[8],3 µM
O=C(Nc1ccc(CN2CCOCC2)cc1)c1ccc(-c2cccc(Cl)c2)o1,lowest phenotypically active concentration,[4],9 µM
CCC(=O)N1CCOc2c(cc(-c3ccc(OC)c(OC)c3)cc2OC[C@H]2CCCN(C)C2)C1,lowest phenotypically active concentration,[1],9 µM
same,lowest phenotypically active concentration,[4],9 µM
same,lowest phenotypically active concentration,[6],9 µM
O=C(/C=C/c1ccc2ccccc2n1)c1ccncc1,lowest phenotypically active concentration,[2],9 µM
same,lowest phenotypically active concentration,[4],9 µM
same,lowest phenotypically active concentration,[5],9 µM
same,lowest phenotypically active concentration,[7],9 µM
same,lowest phenotypically active concentration,[8],9 µM
Nc1cc(N)c(N)cc1N [FAK Inhibitor 14],lowest phenotypically active concentration,[3],9 µM
same,lowest phenotypically active concentration,[4],3 µM
same,lowest phenotypically active concentration,[5],3 µM
same,lowest phenotypically active concentration,[6],9 µM
same,lowest phenotypically active concentration,[7],9 µM
same,lowest phenotypically active concentration,[8],1 µM
CNC(=O)c1cc(Oc2ccc(NC(=O)Nc3ccc(Cl)c(C(F)(F)F)c3)c(F)c2)ccn1 [regorafenib],lowest phenotypically active concentration,[9],9 µM
same,lowest phenotypically active concentration,[1],3 µM
same,lowest phenotypically active concentration,[2],≤ 0.3 µM
same,lowest phenotypically active concentration,[3],≤ 0.3 µM
same,lowest phenotypically active concentration,[4],≤ 0.3 µM
same,lowest phenotypically active concentration,[7],9 µM
O=C1c2c(O)cccc2Cc2cccc(O)c21 [anthralin],lowest phenotypically active concentration,[5],9 µM
same,lowest phenotypically active concentration,[8],9 µM
O=S(=O)(c1cccc2cnccc12)N1CCNCC1,lowest phenotypically active concentration,[9],9 µM
same,lowest phenotypically active concentration,[1],3 µM
same,lowest phenotypically active concentration,[2],3 µM
same,lowest phenotypically active concentration,[3],9 µM
same,lowest phenotypically active concentration,[4],3 µM
same,lowest phenotypically active concentration,[5],9 µM
same,lowest phenotypically active concentration,[6],9 µM
same,lowest phenotypically active concentration,[7],9 µM
same,lowest phenotypically active concentration,[8],3 µM
